D2 antagonist: HTS Assay for Allosteric Antagonists of the Human D2 Dopamine Receptor: Primary Screen for Antagonists; D(2) dopamine receptor (Homo sapiens), P14416; HEK293 TREx D2 cells, calcium flux, dopamine EC80; hit rate 2% among 340,000; inhibition, % at 10 µM; in the data active means inhibition above about 30%; inactive means below that, where a call was filed; further: 0% is about no effect
Target sequence (P14416 whole entry, looked up): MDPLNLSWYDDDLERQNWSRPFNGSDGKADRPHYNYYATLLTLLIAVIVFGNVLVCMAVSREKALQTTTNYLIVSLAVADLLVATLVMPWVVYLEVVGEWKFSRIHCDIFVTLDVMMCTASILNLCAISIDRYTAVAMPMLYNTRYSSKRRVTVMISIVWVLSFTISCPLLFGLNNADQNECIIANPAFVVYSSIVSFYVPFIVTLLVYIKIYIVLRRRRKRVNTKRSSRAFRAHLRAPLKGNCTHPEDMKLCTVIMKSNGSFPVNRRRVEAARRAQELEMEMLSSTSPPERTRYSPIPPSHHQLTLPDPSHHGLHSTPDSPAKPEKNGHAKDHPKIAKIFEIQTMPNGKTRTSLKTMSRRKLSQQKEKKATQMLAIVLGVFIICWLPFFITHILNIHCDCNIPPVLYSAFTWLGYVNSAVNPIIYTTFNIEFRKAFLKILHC
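Compounds are added to dye-loaded, induced HEK293 T-REx cells coupled to calcium release via D2; after a 3 min kinetic read an EC80 dopamine stimulus is given and fluorescence is recorded for 3 more min.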
D2 PAM-1: Beta-Arrestin HTS for Positive Allosteric Modulators of the Human D2 Dopamine Receptor: Potentiators. DiscoveRx D2 beta-arrestin cells, luminescence, 90 min; 100% = 57 uM dopamine signal. potentiation, % (test concentration not listed). hit rate 0.23% among 360,000; in the data active means potentiation above about 50%; inconclusive means mostly about 30% to 49%
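PathHunter D2 cells, attached overnight at 37 deg C, received compound in DMSO plus dopamine at EC20 (50 nM final) for 90 min at 37 deg C. Beta-arrestin recruitment was read as luminescence after 1 h with detection reagent at ambient temperature.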
D2 ag-1: Beta-Arrestin HTS for Positive Allosteric Modulators of the Human D2 Dopamine Receptor: Agonists. D(2) dopamine receptor (Homo sapiens), P14416. DiscoveRx PathHunter D2 beta-arrestin, luminescence, 90 min; 100% = 57 uM dopamine signal. activation, % (test concentration not listed). hit rate 0.084% among 360,000; in the data active means activation above about 40%; inconclusive means between about 15% and that limit
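DiscoveRx PathHunter D2 beta-arrestin cells (2,100/well) attached overnight, then compound-stimulated 90 min at 37 C in HBSS/10 mM HEPES/0.1% Tween-20 buffer; beta-galactosidase complementation read by luminescence after 1 h at ambient temperature. Dopamine 57 uM final (EC100) as control.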
D2 PAM-2: HTS Assay for Positive Allosteric Modulators of the Human D2 Dopamine Receptor: Primary Screen for Potentiators; hit rate 0.34% among 340,000; D(2) dopamine receptor (Homo sapiens), P14416; potentiation, % at 10 µM; AID 485347, 2010; HEK293 T-REx D2, calcium flux, EC20 dopamine potentiation;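 active means potentiation over 3 SD above the plate norm, cut at about 30% in these data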; further: 0% is about no effect
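Tetracycline-induced HEK293 T-REx cells force-coupled to calcium signalling expressed D2; compounds were pin-added after a 10 s baseline, read kinetically 180 s, then an EC20 dopamine challenge followed with a further 180 s calcium read.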
D2 ag-2: HTS Assay for Allosteric Agonists of the Human D2 Dopamine Receptor: Primary Screen for Agonists. HEK293 T-REx D2 cells, calcium flux agonist mode. activation, % at 2 µM. hit rate 0.53% among 340,000;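 active means activation over 3 SD above normal in the single-dose calcium agonist read, cut at about 30% in these data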; further: 0% is about no effect
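Agonism is scored from calcium flux in a force-coupled, inducible HEK293 cell line expressing D2, read kinetically for 180 s after compound addition against dopamine controls.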
* hit, by the source's call; u = inconclusive; x = no result given. Only some compounds are listed: those with a hit (about 2.4% of all), similar ones and a draw of the others.

SMILES | D2 antagonist | D2 PAM-1 | D2 ag-1 | D2 PAM-2 | D2 ag-2
CCC(CC)C(=O)NC12CC3CC(CC(C3)C1)C2 | 32.5* | -2.4 | -2.4 | 25.0 | -1.9
CCc1cccc(C)c1NC(=O)c1cc(S(=O)(=O)N(Cc2ccc(C(=O)OC)cc2)Cc2ccc(OC)c(OC)c2)ccc1F | x | x | x | -3.1 | -0.8
CCN(CC)C(=O)CN1CCN(c2ccccc2F)CC1 | 7.3 | -17.9 | 0.4 | -7.5 | 0.0
O=C(NC1CCN(Cc2ccc(F)cc2)CC1)c1ccccc1 | 114.8* | -14.9 | -5.0 | -20.4 | -1.4
CC(C)(C)CC(=O)Nc1ccc(S(=O)(=O)N2CCCC2)cc1 | -3.2 | -1.5 | 0.2 | 43.5* | -1.0
CCOC(=O)c1cc(-c2ccccc2)n(CC(=O)Nc2ccccc2OCC)c1C | x | x | x | 3.6 | 0.0
O=C(COC(=O)/C=C/c1cccc(F)c1)Nc1ccccc1 | 2.1 | -4.7 | 0.9 | 4.5 | 0.5
Cc1cc(C)nc(/N=C(\N)Nc2ccc(S(=O)(=O)O)cc2)n1 | -8.8 | 6.3 | 2.2 | -1.4 | 1.6
C/C(=N\NC(=O)c1ccc(C)cc1C)c1ccc2c(c1)OCO2 | -3.1 | -8.1 | -1.2 | -3.1 | -1.2
Cc1cc(C)cc(-n2ccn(CC(=O)Nc3ccccc3C(F)(F)F)c(=O)c2=O)c1 | x | x | x | -1.7 | 1.4
Cc1cccc([N+](=O)[O-])c1NC(=O)COC(=O)C1CC2CCCC(C1)C2=O (configuration not stated) | 7.4 | -64.1 | -5.0 | -3.0 | -0.3
CC(=O)Nc1ccc(NC(=O)CSc2cn(CC(=O)N(C(C)C)C(C)C)c3ccccc23)cc1 | x | x | x | -0.1 | 0.3
CCC(CC)NC(=O)CSc1ccc(S(=O)(=O)N2CCCCC2)cn1 | -2.5 | 2.6 | -0.3 | 3.1 | -0.5
CCCN1C(=O)CN(C2CCCCCC2)C(=O)C1c1ccc(OCC)c(OC)c1 (configuration not stated) | x | x | x | 16.6 | -0.3
O=C(NCCCN1CCN(CCCNC(=O)c2cccc(Cl)c2)CC1)c1cccc(Cl)c1 | 2.1 | -23.7 | -2.1 | -11.4 | -0.7
CCC(=O)NC1=C(Cl)C(=O)C(NC(=O)CC)=C(Cl)C1=O | -8.2 | -59.8 | 41.9* | 1.0 | 1.9
CCOc1ccc(NC(=O)CN2CCN(CC(=O)Nc3ccc(OC)cc3OC)CC2)cc1 | 32.4* | 6.7 | 6.3 | 8.4 | 0.0
Cc1cc(OCC(=O)NC2CCN(Cc3ccccc3)CC2)c2c(C)cc(=O)oc2c1 | 54.3* | -38.7 | -2.0 | -22.4 | -0.4
CCOC(=O)CSc1nc2cc3c(cc2c(=O)n1CCCC(=O)NCc1ccc2c(c1)OCO2)OCO3 | x | x | x | 2.8 | 0.2
COc1ccc(-c2cc(C(F)(F)F)nc(SCC(=O)N3CCCCC3)n2)cc1 | x | x | x | -6.1 | -0.5
CCN(CC)S(=O)(=O)c1ccc(C(=O)NCCSc2c(-c3ccc(OC)cc3)[nH]c3ccccc23)cc1 | x | x | x | x | -2.0
COc1cccc(/C=N/NC(=O)c2cc3c(OC)ccc(OC)c3[nH]2)c1O | 8.7 | 52.0* | -4.2 | -14.1 | -1.9
O=C(CCN1CCN(c2ccccc2)CC1)c1ccc(Br)cc1 | -17.8 | -15.9 | 3.9 | -27.0 | 20.8
CCCC(=O)Oc1c(Sc2ccc(Cl)cc2)c(C)nn1-c1ccccc1 | x | x | x | -1.8 | 0.1
COC(=O)CC1=NN(c2ccccc2)C(=O)/C1=C\c1ccc(OC)cc1 | 56.0* | -8.8 | -5.1 | 2.1 | 3.4
SMILES | D2 antagonist | D2 PAM-1 | D2 ag-1 | D2 PAM-2 | D2 ag-2
O=C(CSc1nc2c([nH]c3ccccc32)c(=O)n1-c1ccccc1)Nc1ccccc1C(F)(F)F | x | x | x | -5.9 | -1.4
Cc1c(Cl)cccc1NC(=O)N1CCN(C(=O)c2ccco2)CC1 | -3.8 | -3.7 | -3.6 | -2.9 | 31.4*
CC(=O)N1CCCc2ccc(NC(=O)c3ccc(C(F)(F)F)cc3)cc21 | x | x | x | 7.5 | 1.2
COc1ccccc1N1CCN(C2CCN(C(=O)COc3cccc(C)c3)CC2)CC1 | 69.4* | -39.9 | -0.2 | -12.6 | 0.1
Cc1ccc(S(=O)(=O)Cc2ccc(C(=O)N3CCc4ccccc4C3)o2)cc1 | -15.8 | -9.8 | 0.7 | 57.6* | 0.1
CCOC(=O)c1sc2cccc(F)c2c1S(=O)(=O)N1CCN(c2cccc(Cl)c2)CC1 | x | x | x | -1.1 | 0.1
Cc1ccc2c(=O)cc(C(=O)Nc3ccc(S(=O)(=O)N(C)Cc4ccccc4)cc3)oc2c1C | x | x | x | 13.0 | -1.2
CCC(C)(C)NC(=O)CN(C(=O)CCC(=O)Nc1nccs1)c1ccc2c(c1)OCCO2 | 0.9 | -5.9 | -2.3 | 30.8* | -2.1
N#CC(C#N)=c1ccc2c(c1)N1C3=C(CCCC3)CC3CCCCC31N=2 (configuration not stated) | 2.9 | 70.5* | 3.2 | 5.6 | 2.9
Cc1ccc(/C=C/C(=O)N2CC(=O)Nc3ccccc32)o1 | -8.8 | -3.0 | -0.6 | 32.6* | -1.1
Nc1cc(Cl)nnc1Cl | 35.8* | -0.4 | -2.4 | 7.7 | 0.6
COc1ccc(CNC(=O)CCS(=O)(=O)c2cc(Br)cc3c2N(C(=O)C2CC2)CC3)cc1 | x | x | x | 0.0 | 0.5
C[C@H](NC(=O)OCc1ccccc1)c1nnc([C@H](Cc2ccccc2)NC(=O)OC(C)(C)C)o1 | 30.9* | -4.7 | 0.2 | 8.1 | 0.9
Cc1ccc(CNC(=O)CN2C(=O)CSc3ccc(S(=O)(=O)N4CCCC4)cc32)cc1 | x | x | x | 3.5 | -0.6
COc1ccccc1OCC(=O)N(Cc1ccc(N(C)C)cc1)CC1CCCO1 (configuration not stated) | x | x | x | -2.9 | -0.7
COc1ccc(N2CCN(Cc3cc4c(cc3O)CCC4)CC2)cc1 | 29.8 | -13.6 | 0.5 | -0.1 | -0.2
CCOC(=O)c1cccc(NC(=O)c2oc3c(c2C)-c2nn(CC)cc2CC3)c1 | x | x | x | 4.5 | 0.2
CCCN1C2CCCC1CC(NC(=O)c1ccccc1)C2 (configuration not stated) | 30.1* | -22.3 | -0.1 | -8.5 | 3.0
CCOc1ccc(NS(=O)(=O)c2cc(NC(=O)CCS(=O)(=O)c3ccc(C)cc3)ccc2OC)cc1 | 32.9* | -29.1 | 0.1 | -16.6 | -0.3
Cc1cccc(COc2ccc(/C=C3/C(=O)N(C)C(=S)N3C)cc2)c1 | 30.5* | -0.9 | 1.4 | -1.7 | -0.7
CCOc1ccccc1NC(=O)c1cc2cc(C)ccc2n1C | x | x | x | 3.6 | -0.5
N#Cc1c(-c2ccc(F)cc2)noc1N | -4.2 | 96.1* | u | -0.2 | 0.8
C=CCNC(=S)Nc1sc2c(c1C(=O)OCC)CCN(C(=O)OCC)C2 | -13.4 | -17.2 | -0.6 | 39.7* | 0.1

Screening results from PubChem.
